This note sets out measurements from PubChem BioAssay (EPA / NIEHS).

Molecules are shown by their SMILES. Results filed as inconclusive are left out. Calls of active or inactive are those of the source. How the source made its calls, unless noted: active means hit-call score of the fitted dose curve at least 0.9, where 1 is the maximum; inconclusive means response in the unintended direction; inactive means score below 0.9.

For assay [1], the target named is human Peroxisome Proliferator-activated Receptor alpha (PPARa), PPARA (gene 5465) (UniProt Q07869). The assay is described as follows: ATG_PPARa_TRANS: Attagene TRANS-FACTORIAL HepG2 Assay for human Peroxisome Proliferator-activated Receptor alpha (PPARa) (AID 2283001).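 On AC50: potency for gain of reporter signal over DMSO so agonist or activator.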 The gist of the method:
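Reporter transcripts quantified by RT-PCR plus capillary electrophoresis after 24 h treatment, fitted upward relative to DMSO. Cells: human HepG2 transiently carrying multiple GAL4-UAS reporter units driven by NR-Gal4 chimeras.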

Read-out in assay [2]: Intercellular Adhesion Molecule 1 (ICAM1), ICAM1 (gene 3383)
The assay is described as follows: BSK_3C_ICAM1: BioMAP Diversity Plus: 3C Assay for Intercellular Adhesion Molecule 1 (ICAM1) Biomarker Activity (AID 2283003; active means hit-call score of the fitted dose curve at least 0.9, where 1 is the maximum; inactive means score below 0.9). The settings on record: primary human endothelial cells (HUVEC); actives raise or lower the signal. The method in brief:
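Chemicals are dosed onto primary human umbilical vein endothelium (3C system). After 24 h, ICAM-1 is measured by ELISA, and responses are fitted bidirectionally relative to DMSO.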

Assay [3] is described as follows: BSK_3C_Proliferation: Cell Proliferation Assessment in the BioMAP Diversity Plus: 3C Assay (AID 2283006; active means hit-call score of the fitted dose curve at least 0.9, where 1 is the maximum; inactive means score below 0.9;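 on AC50: potency may reflect either rise or fall in cell number versus DMSO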). The note with it: primary human endothelial cells (HUVEC). The gist of the method:
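Cells (human umbilical vein endothelial, sub-confluent) receive test chemical; after 48 h they are fixed in 10% trichloroacetic acid, stained with 0.1% SRB and read at 560 nm. Activity is referenced to DMSO, fitting increases and decreases.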

Assay [4] has as its target Peroxisome proliferator-activated receptor gamma (Homo sapiens) (UniProt P37231). In words: ATG_PPARg_TRANS: Attagene TRANS-FACTORIAL HepG2 Assay for human Peroxisome Proliferator-activated Receptor-gamma (PPARg) (AID 2283007). The gist of the method: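 Chimeric NR-Gal4 transactivation is measured in transiently transfected HepG2 cells by reporter mRNA induction at 24 h. Detection uses RT-PCR with fluorescent labelling and capillary electrophoresis; DMSO defines baseline.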

For assay [5], the target named is Nuclear receptor subfamily 1 group I member 2 (Homo sapiens) (UniProt O75469). In words: ATG_PXR_TRANS: Attagene TRANS-FACTORIAL HepG2 Assay for human Pregnane X Receptor (PXR) (AID 2283008). The gist of the method:
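Trans-factorial format: exogenous NR-Gal4 fusion activity, not endogenous factor, in transfected human HepG2 liver cells. After 24 h dosing, RNA isolated, reverse-transcribed, amplified and resolved by capillary electrophoresis; induction scored versus DMSO.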

Assay [6] addresses Retinoic acid receptor RXR-alpha (Homo sapiens) (UniProt P19793). In words: ATG_RXRa_TRANS: Attagene TRANS-FACTORIAL HepG2 Assay for human Retinoid X Receptor alpha (RXRa) (AID 2283012). The method in brief:
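Measures exogenous chimeric NR-GAL4 activity in transfected HepG2 liver cells after 24 h of dosing. Induced reporter mRNA was detected by RT-PCR with capillary electrophoresis, and gain of signal was analysed against DMSO.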

Read-out in assay [7]: E-selectin (Homo sapiens) (UniProt P16581)
In words: BSK_3C_Eselectin: BioMAP Diversity Plus: 3C Assay for Eselectin Biomarker Activity (AID 2283015; active means hit-call score of the fitted dose curve at least 0.9, where 1 is the maximum; inactive means score below 0.9;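 on outcome: cell surface E-selectin protein quantified by ELISA 24 h after dosing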). The settings on record: primary human endothelial cells (HUVEC); actives raise or lower the signal. The method in brief:
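Endpoint derived by bidirectional fitting against DMSO vehicle; signal is ELISA-detected E-selectin from primary HUVEC at 24 h post-dosing, with parallel SRB staining (0.1% SRB, 560 nm) flagging cytotoxicity.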

Read-out in assay [8]: Interleukin-1 alpha (IL1a), IL1A (gene 3552)
The assay is described as follows: BSK_BE3C_IL1a: BioMAP Diversity Plus: BE3C Assay for Interleukin-1 alpha (IL1a) Biomarker Activity (AID 2283016; active means hit-call score of the fitted dose curve at least 0.9, where 1 is the maximum; inactive means score below 0.9). The note with it: primary human bronchial epithelial cells; actives raise or lower the signal. The method in brief: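 Signal from IL-1a ELISA, taken 24 h after chemical dosing of human bronchial epithelial cells, is compared with DMSO as baseline using bidirectional curve fitting.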

Read-out in assay [9]: Monocyte Chemoattractant Protein-1 (MCP1), CCL2 (gene 6347)
The assay is described as follows: BSK_3C_MCP1: BioMAP Diversity Plus: 3C Assay for Monocyte Chemoattractant Protein-1 (MCP1) Biomarker Activity (AID 2283017; active means hit-call score of the fitted dose curve at least 0.9, where 1 is the maximum; inactive means score below 0.9). The note with it: primary human endothelial cells (HUVEC); actives raise or lower the signal. The method in brief: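 Using human vascular primary endothelium, researchers measured MCP-1 by ELISA 24 h after treatment, with DMSO serving as negative control for bidirectional fitting.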

Read-out in assay [10]: Monocyte Chemoattractant Protein-1 (MCP1), CCL2 (gene 6347)
In words: BSK_4H_MCP1: BioMAP Diversity Plus: 4H Assay for Monocyte Chemoattractant Protein-1 (MCP1) Biomarker Activity (AID 2283018; active means hit-call score of the fitted dose curve at least 0.9, where 1 is the maximum; inactive means score below 0.9). The note with it: primary human endothelial cells (HUVEC); actives raise or lower the signal. The method in brief:
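Endothelial cells from umbilical vein were treated with test chemical, then after 24 h MCP-1 levels were quantified by ELISA; endpoint values came from bidirectional fitting with DMSO as baseline of activity.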

Read-out in assay [11]: Human Leukocyte Antigen - DR isotype (HLADR), HLA-DRA (gene 3122)
The assay is described as follows: BSK_3C_HLADR: BioMAP Diversity Plus: 3C Assay for Human Leukocyte Antigen - DR isotype (HLADR) Biomarker Activity (AID 2283019; active means hit-call score of the fitted dose curve at least 0.9, where 1 is the maximum; inactive means score below 0.9;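 on outcome: ELISA of cell-surface HLA-DR on HUVEC 24 h after dosing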). The settings on record: primary human endothelial cells (HUVEC); actives raise or lower the signal. The gist of the method:
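Compound added to primary HUVEC cultures, 24 h incubation, then HLA-DR determined by ELISA; endpoint derived by bidirectional fitting relative to DMSO negative control.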

Read-out in assay [12]: Interleukin-8 (IL8), CXCL8 (gene 3576)
In words: BSK_3C_IL8: BioMAP Diversity Plus: 3C Assay for Interleukin-8 (IL8) Biomarker Activity (AID 2283020; active means hit-call score of the fitted dose curve at least 0.9, where 1 is the maximum; inactive means score below 0.9). The settings on record: primary human endothelial cells (HUVEC); actives raise or lower the signal. The gist of the method:
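Endothelial primary cells of human umbilical vein origin are dosed with chemical; after 24 h the IL-8 biomarker is measured by ELISA, and concentration–response is fitted in both directions versus DMSO.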

In assay [13] the target is human Peroxisome Proliferator-activated Receptor delta (PPARd), PPARD (gene 5467) (UniProt Q03181). The assay is described as follows: ATG_PPARd_TRANS: Attagene TRANS-FACTORIAL HepG2 Assay for human Peroxisome Proliferator-activated Receptor delta (PPARd) (AID 2283002). The gist of the method:
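Transient HepG2 transfection (multiple GAL4-UAS RTUs, chimeric receptor-Gal4); 24 h dosing; total RNA → oligo(dT) RT → PCR → 6-FAM primer extension → HpaI cut → CE. Positive direction vs DMSO.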

Assay [14] has as its target human RAR-related Orphan Receptor gamma (RORg), RORC (gene 6097) (UniProt P51449). The assay is described as follows: ATG_RORg_TRANS: Attagene TRANS-FACTORIAL HepG2 Assay for human RAR-related Orphan Receptor gamma (RORg) (AID 2283011). The gist of the method: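 Chimeric RORg-Gal4 transactivation in transfected HepG2; 24 h exposure; RT-PCR/capillary electrophoresis readout of reporter mRNA, DMSO baseline.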

The target of assay [15] is human Retinoid X Receptor beta (RXRb), RXRB (gene 6257) (UniProt P28702). The assay is described as follows: ATG_RXRb_TRANS: Attagene TRANS-FACTORIAL HepG2 Assay for human Retinoid X Receptor beta (RXRb) (AID 2283013). The method in brief:
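Chimeric receptor-Gal4 activity was assessed in transiently transfected human HepG2 cells after 24 h exposure. Transcripts from GAL4-UAS reporters were quantified by fluorescent RT-PCR and capillary electrophoresis, with DMSO as negative control and baseline.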

In assay [16] the target is human Thyroid Receptor alpha (THRa1), THRA (gene 7067) (UniProt P10827). The assay is described as follows: ATG_THRa1_TRANS: Attagene TRANS-FACTORIAL HepG2 Assay for human Thyroid Receptor alpha (THRa1) (AID 2283014). The gist of the method:
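Measured here is mRNA from a GAL4-UAS reporter in transfected HepG2 cells carrying a Gal4-fused receptor, 24 h post-dose. DMSO served as negative control and baseline.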

In assay [17] the target is human RAR-related Orphan Receptor beta (RORb), RORB (gene 6096) (UniProt Q92753). In words: ATG_RORb_TRANS: Attagene TRANS-FACTORIAL HepG2 Assay for human RAR-related Orphan Receptor beta (RORb) (AID 2283010). The gist of the method:
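Transfect HepG2 with multiple GAL4-UAS reporter transcription units; dose chemicals for 24 h; isolate RNA, reverse-transcribe and PCR-amplify reporter sequences; label, digest and resolve fragments by capillary electrophoresis; fit increases relative to DMSO.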

In assay [18] the target is human Retinoic Acid Receptor beta (RARb), RARB (gene 5915) (UniProt P10826). In words: ATG_RARb_TRANS: Attagene TRANS-FACTORIAL HepG2 Assay for human Retinoic Acid Receptor beta (AID 2283004). The gist of the method: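 Fluorescent capillary-electrophoresis detection of GAL4-UAS reporter mRNA defines the endpoint, with induction over DMSO-treated wells scored as activity. Transiently transfected human hepatoma HepG2 cells expressing exogenous NR–Gal4 proteins are exposed to test chemicals for 24 h.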

The target in assay [19] is Retinoic acid receptor alpha (Homo sapiens) (UniProt P10276). In words: ATG_RARa_TRANS: Attagene TRANS-FACTORIAL HepG2 Assay for human Retinoic Acid Receptor alpha (RARa) (AID 2283005). The gist of the method:
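Reporter transcripts, measured by RT-PCR with fluorescent labeling and capillary electrophoresis after 24 h dosing, reflect activity of an exogenous human RARa–GAL4 fusion in transiently transfected HepG2. Fitted for increase relative to DMSO.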

Sequence of human RAR-related Orphan Receptor beta (RORb), RORB (gene 6096) (Q92753 whole entry, looked up, the tested form may be a part): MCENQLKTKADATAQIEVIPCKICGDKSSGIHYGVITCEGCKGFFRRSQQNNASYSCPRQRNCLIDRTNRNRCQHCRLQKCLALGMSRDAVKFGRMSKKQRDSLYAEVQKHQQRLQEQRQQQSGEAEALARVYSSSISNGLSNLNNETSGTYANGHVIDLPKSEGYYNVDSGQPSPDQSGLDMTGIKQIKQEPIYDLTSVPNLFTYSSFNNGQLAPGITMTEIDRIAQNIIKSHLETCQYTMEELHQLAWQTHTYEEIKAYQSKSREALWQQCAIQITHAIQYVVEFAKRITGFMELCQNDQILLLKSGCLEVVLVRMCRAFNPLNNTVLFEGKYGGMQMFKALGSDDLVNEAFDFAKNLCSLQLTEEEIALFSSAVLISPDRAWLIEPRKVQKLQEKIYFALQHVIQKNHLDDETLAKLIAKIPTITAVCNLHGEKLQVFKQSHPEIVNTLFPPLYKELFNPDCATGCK
Sequence of Nuclear receptor subfamily 1 group I member 2 (Homo sapiens) (O75469 whole entry, looked up, the tested form may be a part): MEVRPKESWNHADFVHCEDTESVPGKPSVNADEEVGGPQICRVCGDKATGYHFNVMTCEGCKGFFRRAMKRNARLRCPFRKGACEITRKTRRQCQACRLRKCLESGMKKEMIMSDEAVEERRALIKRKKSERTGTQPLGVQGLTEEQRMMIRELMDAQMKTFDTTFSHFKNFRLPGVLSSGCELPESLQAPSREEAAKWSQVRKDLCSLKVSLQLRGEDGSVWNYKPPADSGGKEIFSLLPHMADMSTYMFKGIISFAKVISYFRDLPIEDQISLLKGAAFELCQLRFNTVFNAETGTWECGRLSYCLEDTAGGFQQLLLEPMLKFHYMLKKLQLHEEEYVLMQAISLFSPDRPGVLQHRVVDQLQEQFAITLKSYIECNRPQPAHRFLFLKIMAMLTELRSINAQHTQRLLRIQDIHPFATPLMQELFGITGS
Sequence of E-selectin (Homo sapiens) (P16581 whole entry, looked up): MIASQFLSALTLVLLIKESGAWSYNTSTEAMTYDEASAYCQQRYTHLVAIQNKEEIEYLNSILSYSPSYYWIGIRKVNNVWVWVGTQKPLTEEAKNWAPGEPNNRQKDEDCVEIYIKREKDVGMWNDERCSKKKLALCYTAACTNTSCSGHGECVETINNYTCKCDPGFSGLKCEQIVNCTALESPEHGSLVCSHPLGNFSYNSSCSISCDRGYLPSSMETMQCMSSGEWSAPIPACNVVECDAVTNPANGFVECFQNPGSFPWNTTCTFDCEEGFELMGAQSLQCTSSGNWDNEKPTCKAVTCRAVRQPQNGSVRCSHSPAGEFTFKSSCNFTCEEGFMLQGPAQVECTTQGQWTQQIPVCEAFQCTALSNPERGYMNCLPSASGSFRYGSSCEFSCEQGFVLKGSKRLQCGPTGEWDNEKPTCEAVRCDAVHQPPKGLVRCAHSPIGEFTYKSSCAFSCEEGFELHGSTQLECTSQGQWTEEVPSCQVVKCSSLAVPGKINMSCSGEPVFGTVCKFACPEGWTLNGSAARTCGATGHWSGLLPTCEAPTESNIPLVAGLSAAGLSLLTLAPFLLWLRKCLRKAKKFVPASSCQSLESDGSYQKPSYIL
Sequence of Retinoic acid receptor RXR-alpha (Homo sapiens) (P19793 whole entry, looked up, the tested form may be a part): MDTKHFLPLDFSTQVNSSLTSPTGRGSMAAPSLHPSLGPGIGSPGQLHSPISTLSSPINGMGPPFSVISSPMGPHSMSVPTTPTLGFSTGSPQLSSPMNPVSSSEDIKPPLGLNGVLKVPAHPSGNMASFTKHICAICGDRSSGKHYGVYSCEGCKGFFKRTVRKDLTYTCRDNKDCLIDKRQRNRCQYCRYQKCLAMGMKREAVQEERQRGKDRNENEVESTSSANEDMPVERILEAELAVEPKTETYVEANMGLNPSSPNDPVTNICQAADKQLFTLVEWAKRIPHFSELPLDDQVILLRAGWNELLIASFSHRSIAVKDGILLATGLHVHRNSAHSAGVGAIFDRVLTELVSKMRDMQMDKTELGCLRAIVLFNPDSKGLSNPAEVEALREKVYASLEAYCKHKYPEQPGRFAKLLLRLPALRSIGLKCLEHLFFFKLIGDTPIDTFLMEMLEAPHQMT
Sequence of human Peroxisome Proliferator-activated Receptor alpha (PPARa), PPARA (gene 5465) (Q07869 whole entry, looked up, the tested form may be a part): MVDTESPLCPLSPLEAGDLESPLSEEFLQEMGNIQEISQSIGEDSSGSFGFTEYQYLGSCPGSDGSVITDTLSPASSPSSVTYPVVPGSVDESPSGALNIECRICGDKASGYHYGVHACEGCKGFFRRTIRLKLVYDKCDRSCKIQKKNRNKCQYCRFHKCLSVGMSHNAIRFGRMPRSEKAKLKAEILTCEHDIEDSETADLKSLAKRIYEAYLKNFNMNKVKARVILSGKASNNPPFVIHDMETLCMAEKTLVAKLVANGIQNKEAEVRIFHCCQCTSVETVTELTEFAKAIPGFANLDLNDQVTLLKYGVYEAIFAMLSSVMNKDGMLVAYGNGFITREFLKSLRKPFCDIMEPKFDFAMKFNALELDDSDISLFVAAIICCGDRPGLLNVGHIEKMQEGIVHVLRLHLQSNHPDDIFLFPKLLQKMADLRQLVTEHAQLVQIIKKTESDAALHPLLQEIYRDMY
Sequence of human RAR-related Orphan Receptor gamma (RORg), RORC (gene 6097) (P51449 whole entry, looked up, the tested form may be a part): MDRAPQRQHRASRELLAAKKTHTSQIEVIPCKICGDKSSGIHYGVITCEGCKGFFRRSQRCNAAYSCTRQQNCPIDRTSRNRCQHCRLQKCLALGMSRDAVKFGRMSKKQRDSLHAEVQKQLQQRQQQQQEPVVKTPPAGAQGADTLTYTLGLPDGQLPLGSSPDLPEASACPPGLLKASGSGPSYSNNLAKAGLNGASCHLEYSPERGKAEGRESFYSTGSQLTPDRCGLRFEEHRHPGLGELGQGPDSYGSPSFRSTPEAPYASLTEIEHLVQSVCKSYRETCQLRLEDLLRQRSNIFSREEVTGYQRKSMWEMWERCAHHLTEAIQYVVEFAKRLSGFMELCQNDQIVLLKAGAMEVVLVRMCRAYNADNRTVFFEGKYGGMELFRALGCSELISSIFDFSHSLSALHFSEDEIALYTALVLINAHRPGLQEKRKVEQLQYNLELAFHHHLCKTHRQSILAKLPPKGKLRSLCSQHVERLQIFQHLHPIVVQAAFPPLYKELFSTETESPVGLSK
Sequence of human Thyroid Receptor alpha (THRa1), THRA (gene 7067) (P10827 whole entry, looked up, the tested form may be a part): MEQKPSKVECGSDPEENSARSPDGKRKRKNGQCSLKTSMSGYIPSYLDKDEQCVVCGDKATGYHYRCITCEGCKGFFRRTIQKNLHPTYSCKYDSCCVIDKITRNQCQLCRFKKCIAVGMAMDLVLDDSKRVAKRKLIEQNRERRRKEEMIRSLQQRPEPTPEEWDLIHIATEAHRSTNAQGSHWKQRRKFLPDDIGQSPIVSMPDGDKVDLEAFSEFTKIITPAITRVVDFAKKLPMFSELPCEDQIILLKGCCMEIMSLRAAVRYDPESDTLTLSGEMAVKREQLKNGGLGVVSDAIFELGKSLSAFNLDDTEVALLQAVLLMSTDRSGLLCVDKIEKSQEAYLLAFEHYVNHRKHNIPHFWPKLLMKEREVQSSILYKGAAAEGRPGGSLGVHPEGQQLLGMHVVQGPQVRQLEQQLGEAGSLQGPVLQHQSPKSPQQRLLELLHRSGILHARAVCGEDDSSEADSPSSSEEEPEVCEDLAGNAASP
Sequence of human Retinoid X Receptor beta (RXRb), RXRB (gene 6257) (P28702 whole entry, looked up, the tested form may be a part): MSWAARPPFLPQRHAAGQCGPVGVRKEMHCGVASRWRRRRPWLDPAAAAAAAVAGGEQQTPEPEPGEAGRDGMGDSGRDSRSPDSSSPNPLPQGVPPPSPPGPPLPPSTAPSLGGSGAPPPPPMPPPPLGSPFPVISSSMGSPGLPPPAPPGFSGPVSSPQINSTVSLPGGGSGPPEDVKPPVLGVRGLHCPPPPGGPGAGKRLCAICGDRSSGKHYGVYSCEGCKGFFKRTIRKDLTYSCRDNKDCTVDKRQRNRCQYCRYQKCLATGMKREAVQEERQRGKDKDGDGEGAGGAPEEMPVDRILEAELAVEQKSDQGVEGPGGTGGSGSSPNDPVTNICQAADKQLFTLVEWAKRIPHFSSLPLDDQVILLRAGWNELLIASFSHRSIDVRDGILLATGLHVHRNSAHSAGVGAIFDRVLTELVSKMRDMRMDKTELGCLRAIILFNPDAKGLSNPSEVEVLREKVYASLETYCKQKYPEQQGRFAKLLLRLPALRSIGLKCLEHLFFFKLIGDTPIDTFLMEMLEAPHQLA
Sequence of human Peroxisome Proliferator-activated Receptor delta (PPARd), PPARD (gene 5467) (Q03181 whole entry, looked up, the tested form may be a part): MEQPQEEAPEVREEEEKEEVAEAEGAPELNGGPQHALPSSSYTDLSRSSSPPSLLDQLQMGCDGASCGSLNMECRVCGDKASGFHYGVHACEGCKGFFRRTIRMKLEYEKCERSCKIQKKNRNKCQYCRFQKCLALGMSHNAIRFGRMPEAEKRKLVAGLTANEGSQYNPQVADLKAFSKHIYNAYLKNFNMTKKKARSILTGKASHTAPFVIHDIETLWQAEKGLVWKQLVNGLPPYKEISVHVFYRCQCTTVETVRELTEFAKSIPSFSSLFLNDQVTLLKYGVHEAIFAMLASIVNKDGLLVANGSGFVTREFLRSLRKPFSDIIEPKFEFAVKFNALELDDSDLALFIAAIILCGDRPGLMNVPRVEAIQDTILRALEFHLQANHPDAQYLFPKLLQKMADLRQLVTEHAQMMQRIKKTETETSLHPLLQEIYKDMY
Sequence of Peroxisome proliferator-activated receptor gamma (Homo sapiens) (P37231 whole entry, looked up, the tested form may be a part): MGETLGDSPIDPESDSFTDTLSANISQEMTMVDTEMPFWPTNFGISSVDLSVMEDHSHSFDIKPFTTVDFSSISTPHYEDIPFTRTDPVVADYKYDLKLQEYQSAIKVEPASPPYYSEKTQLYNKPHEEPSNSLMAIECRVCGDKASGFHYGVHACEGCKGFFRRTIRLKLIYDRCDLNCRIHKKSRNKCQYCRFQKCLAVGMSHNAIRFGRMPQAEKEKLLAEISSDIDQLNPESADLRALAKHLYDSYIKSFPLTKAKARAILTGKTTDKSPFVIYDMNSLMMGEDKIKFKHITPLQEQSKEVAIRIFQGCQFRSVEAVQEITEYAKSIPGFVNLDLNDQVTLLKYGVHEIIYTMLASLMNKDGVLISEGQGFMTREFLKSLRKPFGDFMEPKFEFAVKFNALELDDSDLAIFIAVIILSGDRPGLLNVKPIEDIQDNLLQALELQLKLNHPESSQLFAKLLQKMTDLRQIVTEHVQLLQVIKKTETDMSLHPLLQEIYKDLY

In the case of `N#Cc1ccc(CC(=NNC(=O)Nc2ccc(OC(F)(F)F)cc2)c2cccc(C(F)(F)F)c2)cc1`, the call in assay [1], in [2], in assay [3], in assay [5], in assay [6] and in [7] was inactive. Also, the result in assay [8], in [9], in assay [10], in assay [11] and in assay [12] was inactive. Also, the AC50 in assay [4] is 26.9 µM (active).

Turning to `Cc1ccc2sc3cccc(C)c3c2c1`, the compound was classed as inactive in [1], in assay [13], in assay [14], in assay [15] and in assay [16].

In the case of `O=C(O)C[C@H](O)C[C@H](O)/C=C/c1c(C2CC2)nc2ccccc2c1-c1ccc(F)cc1`, the call in assay [1], in assay [2], in assay [5], in assay [17], in [6] and in assay [15] was inactive. The compound was classed as inactive in assay [16], in assay [7], in assay [9], in [11] and in [12]. Also, the AC50 in assay [3] is 1.95 µM (active); in assay [4] it was 20.2 µM (active); in assay [8], 1.43 µM (active); in [10] it was 0.551 µM (active).

For `CC(O)C(C)O` (stereo unspecified), the call in assay [1], in [13], in assay [5], in [17], in assay [14] and in assay [6] was inactive. For the same compound, in [16], the compound was called inactive.

On to `CC1=CCC(O)(C(C)C)CC1` (stereo unspecified), for which the outcome in assay [1], in assay [13], in assay [5], in [17], in assay [14] and in [6] was inactive. The call in assay [16] was inactive.

On to `CCCCCCCCCCCCOCCO`, for which the call in [1], in [18], in assay [19] and in assay [6] was inactive. Besides, the concentration at half-maximal activity (AC50) in [4] and in assay [15] was 33.4 µM (active) each time.

For `Nc1cc([N+](=O)[O-])ccc1Cl`, the outcome in [1], in [2], in [3], in [5], in assay [14] and in assay [6] was inactive. The call in [15], in assay [16], in assay [7], in assay [8], in assay [9] and in assay [10] was inactive. Also, the result in assay [11] and in assay [12] was inactive. For the same compound, in assay [4], the AC50 was 49.8 µM (active).

Turning to `CC1(C)[C@@H]2CC[C@@]1(C)[C@H](O)C2`, the call in assay [1], in assay [13], in assay [5], in assay [14], in assay [6] and in [16] was inactive.

As to `CCCCCCCCC=O`, the AC50 in assay [1] was 100 µM (active). Further, the result in assay [2], in assay [3], in [17], in assay [6], in assay [7] and in [8] was inactive. For the same compound, the outcome in assay [9], in assay [10], in assay [11] and in assay [12] was inactive.

`Clc1sc(Cl)c(Cl)c1Cl`: the call in assay [1], in [13], in assay [5] and in [15] was inactive.

For the compound `CC(C)c1ccc(C(C)C)cc1`, the call in assay [1], in assay [5], in assay [17], in assay [16] and in assay [12] was inactive. In addition, the AC50 in assay [2] was 35.8 µM (active); in assay [3], 33.8 µM (active); in [15], 66.5 µM (active); in [7], 36.1 µM (active); in [8], 29.1 µM (active); in assay [9], 36.8 µM (active). Also, the AC50 in [10] was 29.9 µM (active); in [11] it was 34.6 µM (active).

The AC50 is the concentration at which the activity in the assay is half-maximal.
